ELG1 genotoxic = inducers of genotoxicity in HEK293T ELG1-luciferase cells; HEK293T ELG1-luciferase reporter, luminescence, 16 h; Potency, µM (top dose mostly 46 µM), usual class: activators; AID 504466; 1.3% of 330,000 active; note: nearly all actives have a fitted effect of over 60% in size
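Screening used a luciferase reporter fused to human ELG1 in HEK293T cells. Luminescence was read on a CCD plate imager after 16 hr exposure and 30 min ONE-Glo incubation.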
NPC1 promoter act = NPC1 promoter activation | 2.4% of 320,000 active | Huh7 NPC1 promoter luciferase reporter, 24 h | Potency, µM (titrated, usually from 9.22 µM), most hits filed as activators; note: nearly all actives have a fitted effect of over 60% in size
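Luciferase expression driven by the NPC1 promoter was measured in stably transfected Huh7 cells after a 24 h compound incubation, using a luciferase reagent and a luminescence read.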
SMN2 splice enh = increases expression of the SMN2 splice variant; HEK293 SMN2-luciferase splicing reporter, luminescence, 30-36 h; Potency, µM (doses to about 46.1 µM), usual class: activators; 2.8% of 210,000 active; AID 1458; note: nearly all actives have a fitted effect of over 55% in size
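HEK293 cells carry an SMN2 […]–luciferase reporter in which exon 7 inclusion puts luciferase in frame. Cells were plated 10-12 h before compound addition, then incubated 30-36 h at 37C. ONE-Glo luminescence was read; sodium butyrate at 4.5 mM final served as control.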
Rab9 promoter act = Rab9 promoter activation; Huh7 Rab9 promoter-luciferase reporter, luminescence, 24 h; Potency, µM (doses to about 9.22 µM), usual class: activators; 2.8% of 320,000 active; note: nearly all actives have a fitted effect of over 60% in size
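Promoter activation is measured as luciferase luminescence in Huh7 cells stably transfected with a Rab9 promoter–luciferase construct, following 24 h compound exposure at 37 °C and 10 min reagent incubation at ambient temperature.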
FLuc modulator = inhibits or activates purified firefly luciferase, miR-21 counter-screen; Potency, µM (titrated, usually from 57.5 µM), most hits filed as inhibitors; purified FLuc, Km substrates, luminescence inhibition; P08659; 6.9% of 360,000 active; note: nearly all actives have a fitted effect of over 55% in size
Target sequence (P08659 whole entry, looked up): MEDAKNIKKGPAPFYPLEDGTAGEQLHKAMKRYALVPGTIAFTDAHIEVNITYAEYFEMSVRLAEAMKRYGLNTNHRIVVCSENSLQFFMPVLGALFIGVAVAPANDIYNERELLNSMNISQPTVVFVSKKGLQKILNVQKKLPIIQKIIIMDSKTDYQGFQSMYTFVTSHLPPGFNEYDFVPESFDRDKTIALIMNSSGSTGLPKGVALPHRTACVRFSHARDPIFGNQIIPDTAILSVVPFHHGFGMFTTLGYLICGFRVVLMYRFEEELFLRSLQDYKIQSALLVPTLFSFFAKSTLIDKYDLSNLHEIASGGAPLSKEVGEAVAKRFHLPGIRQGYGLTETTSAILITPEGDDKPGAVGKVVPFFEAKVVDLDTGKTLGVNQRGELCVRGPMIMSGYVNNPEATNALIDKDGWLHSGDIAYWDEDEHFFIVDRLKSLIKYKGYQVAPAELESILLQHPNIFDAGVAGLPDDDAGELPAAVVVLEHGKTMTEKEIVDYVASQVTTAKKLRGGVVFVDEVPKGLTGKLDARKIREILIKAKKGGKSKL
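Purified P. pyralis luciferase, 10 nM final, with Km-level 10 uM D-luciferin and 10 uM ATP in 50 mM Tris acetate pH 7.5, 10 mM Mg acetate, 0.01% Tween-20, 0.05% BSA; 6-point qHTS titration about 60 µM downward; luminescence read.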
uPA surface inh = inhibitors of cell surface uPA generation; cell surface uPA generation assay, qHTS; Potency, µM (series often up to 38.3 µM), hits mostly inhibitors; 0.31% of 330,000 active; active = well fitted inhibition curve with a large enough effect; inconclusive = small, poorly fitted or top-dose-only effect; inactive = no such curve, though single readings can be large or run the other way; tested in mouse RAW 264.7 cells; note: nearly all actives have a fitted effect of over 55% in size
Hits are given with their value; i = inactive; ? = inconclusive; nt = no result shown; [ ] = dose if it differs, or a comment. This is a sample that favours compounds with a hit; in the whole collection about 7.3% have one here. Unless noted, calls come from the whole dose curve; as a rule, active = well fitted curve in the direction sought with a large enough effect; inconclusive = small, poorly fitted or top-dose-only effect, or another doubt; inactive = no such curve, though single readings can be large; an effect the other way counts as inactive or inconclusive.

SMILES	ELG1 genotoxic	NPC1 promoter act	SMN2 splice enh	Rab9 promoter act	FLuc modulator	uPA surface inh
CCN1CCN(c2ccc(NC(=O)c3ccc4c(c3)OCO4)cc2)CC1	9.2µM	?	16µM	?	17µM	i
Cc1nn(-c2cccc(Cl)c2)c(Cl)c1/C=N/NC(=O)c1cccs1	?	i	nt	i	i	i
Cc1cccc(C(=O)N/N=C/c2ccc(OCC(=O)N3CCCCC3)cc2)c1	i	i	i	i	15µM	i
Nc1nc2ccc(Cl)cc2o1	nt	nt	nt	nt	nt	i
COc1cc(OC)cc(-c2cc3ncccc3cn2)c1	i	i	nt	i	?	i
Cc1cc(Cl)ccc1NC(=S)Nc1ccccn1	i	?	?	?	i	i
COc1ccccc1-c1ccc(SCc2ccc(F)cc2)nn1	i	i	i	i	23.9µM	i
O=C(Nc1ccc(Cl)c(Cl)c1)N1CCC(N2CCCCC2)CC1	i	i	i	i	i	i
CCc1ccc(NC(=O)CSc2nnc3[nH]c(=O)cc(-c4ccccc4)n23)cc1	nt	nt	nt	nt	1.5µM	nt
COc1cccc(NC(=O)C(=O)NCC2CCCN2S(=O)(=O)c2ccccc2)c1 (configuration not stated)	i	i	nt	?	15µM	i
Cc1cc(N2CCN(C)CC2)nc2ccc(NC(=O)Nc3cccc(Cl)c3)cc12	nt	nt	nt	nt	13µM	nt
Cc1ccc(CSc2nc(-c3ccccc3C)nc3c2Cc2c(CO)cnc(C)c2O3)cc1	nt	nt	nt	nt	i	nt
CCCCCc1ccc(CC(=O)O)cc1	i	i	nt	i	i	i
O=C(NCCc1nc2ccccc2[nH]1)c1ccc(F)cc1	i	i	nt	i	i	nt
Cc1cc(NC(=O)c2ccccc2Cl)ccc1NC(=O)c1ccccc1Cl	i	i	nt	i	12µM	?
Cc1ccc2nc(NC(=O)c3ccc(N4C(=O)CCC4=O)cc3)sc2c1	i	i	i	i	?	i
Cc1ccc(C)n1-c1ccc(-n2cnnn2)cc1	i	i	i	i	i	nt
Cc1ccc(-c2cc(NC(=O)c3cccc(C)c3)on2)cc1	nt	nt	?	nt	i	nt
COC(=O)c1ccccc1NC(=O)COc1ccc2c(c1)OCO2	i	i	nt	?	i	i
CN=C1S/C(=C/c2cn(CC(=O)OC)c3ccccc23)C(=O)N1C	i	i	nt	i	19µM	i
Cc1[nH]n(C(N)=S)c(=O)c1N=Nc1ccc2ccccc2c1	18.3µM	3.16µM	22.4µM	3.98µM	3.01µM	i
Cc1ccc(C(=O)Nc2nnn(C)n2)cc1	?	i	?	?	17µM	i
Cc1ccc(N=C2NC(=O)/C(=C\c3cccs3)S2)cc1C	i	i	3.5µM	i	?	i
CCCN(C(=O)c1cc(S(=O)(=O)N2CCN(CC)CC2)ccc1Cl)C1CCS(=O)(=O)C1 (configuration not stated)	nt	nt	nt	nt	nt	i
Nc1ccccc1C(=O)Nc1ccc(Cl)cc1Cl	?	?	nt	2.51µM	10.7µM	i
SMILES	ELG1 genotoxic	NPC1 promoter act	SMN2 splice enh	Rab9 promoter act	FLuc modulator	uPA surface inh
C=CCOC(=O)C(=O)/C=C/c1ccc2c(c1)Cc1ccccc1-2	i	i	nt	i	10.7µM	i
COc1ccc(Nc2oc(-c3ccccc3)nc2C#N)cc1	?	1.8µM	?	1.6µM	?	i
O=C(CSc1cn(CC(=O)N2CCOCC2)c2ccccc12)Nc1ccccc1F	nt	nt	nt	nt	i	nt
Cc1ccc2oc(-c3cccc(NC(=O)/C=C/c4cccc([N+](=O)[O-])c4)c3C)nc2c1	i	?	12.6µM	4.47µM	3.38µM	i
O=C(Nc1ccc2c(c1)OCO2)C1CC(c2ccccc2Cl)=NO1 (configuration not stated)	?	?	i	2.5µM	i[2.3 µM]	i
c1ccc(C2=Nc3ccccc3SC2c2nc3ccccc3[nH]2)cc1 (configuration not stated)	nt	nt	?	nt	17µM	nt
COc1ccc(/C=c2\s/c(=C\C(=O)C(C)(C)C)[nH]c2=O)cc1O	i	i	nt	i	23.9µM	?
Cc1ccc(-n2ncc(C(=O)NCc3ccco3)c2C2CCN(C(=O)OC(C)(C)C)CC2)c(C)c1	nt	nt	nt	nt	i	nt
O=C(Nc1sc2c(c1C(=O)O)CCCCC2)c1ccccc1	i	2.8µM	nt	0.89µM	4.8µM	i
CCOc1ccc(N(CC(=O)NCc2ccccc2C)S(C)(=O)=O)cc1	?	3.2µM	nt	?	13µM	i
CCN(CC)c1ccc(/C=N/n2c(=S)[nH]nc(C)c2=O)cc1	i	i	nt	i	15µM	i
COc1ccccc1-c1cc2nc(C)c(CCC(=O)Nc3ccc(Br)c(C)c3)c(C)n2n1	nt	nt	i	nt	i	nt
CCN(CC)C(=O)COC(=O)c1cc(-c2ccco2)nc2ccccc12	i	i	i	i	?	i
CN(C)CC[C@@H](C(=O)C(C)(C)C)c1ccccn1	nt	nt	i[9.22 µM]	nt	nt	nt
Cc1nn(-c2ccccc2)c(OC(=O)C(C)C)c1Sc1ccc(Cl)cc1	nt	nt	i	nt	13µM	nt
COCc1cc(=O)n2[nH]c(-c3ccco3)cc2n1	i	i	nt	i	i	i
Cc1ccc2nc(-c3ccc(NC(=S)NCCC(C)C)cc3)sc2c1	nt	nt	nt	nt	nt	i
Cc1cc(N2CCN(c3ccc([N+](=O)[O-])c4cccnc34)CC2)c2ccccc2n1	i	i	i	i	i	i
Cc1cnc(NC(=O)CCc2ccccc2)s1	?	i	nt	i	?	10µM
C=CCOc1ccc(/C=N/Nc2ccccn2)cc1OC	?	3.55µM	11.2µM	?	5.36µM	i
O=C(Nc1nc2ccc(SC(F)F)cc2s1)c1ccc(NS(=O)(=O)c2ccc(F)c(F)c2)cc1	i	i	i	i	15µM	i
Cc1ccc(-n2c(SCc3ccccc3F)nc3[nH]ncc3c2=O)cc1Cl	nt	nt	nt	nt	i	nt
Cc1ccc(NC(=O)COC(=O)c2ccccc2Nc2ccccc2)cc1	i	i	i	i	i	i
O=C(NC(=S)Nc1ccc(N2CCOCC2)cc1)c1ccc2c(c1)OCCO2	i	i	i	i	?	?
Cc1cc2ncc(-c3ccc(Cl)cc3)c(N)n2n1	14.6µM	?	12.6µM	3.98µM	9.53µM	3.55µM
SMILES	ELG1 genotoxic	NPC1 promoter act	SMN2 splice enh	Rab9 promoter act	FLuc modulator	uPA surface inh
CCn1c2ccccc2c2cc(/C(C)=N/O)ccc21	i	i	i	i	i	i
COc1ccc(-c2cc(=Nc3ccc(C(=O)O)cc3)c3cc(C)ccc3o2)cc1	?	?	18µM	?	9.5µM	i
Fc1ccccc1C1CC(c2ccco2)=Nc2ccccc2S1 (configuration not stated)	?	i	nt	i	21.3µM	?
Cc1cccc(N2CCN(c3nc4ccccc4c4nc(-c5ccccc5)nn34)CC2)c1C	nt	nt	i	nt	i	nt
C=CCSC1=N/C(=C\C=C\c2ccco2)C(=O)S1	i	i	i	i	13µM	i
Nc1ccc(Oc2ccc3nc(-c4ccccc4)c(-c4ccccc4)nc3c2)cc1	i	i	i	i	i	i
Cc1ccc(CNC(=O)c2c(-c3ccccc3F)noc2C)o1	nt	nt	nt	nt	i	nt

Source: PubChem (National Center for Advancing Translational Sciences (NCATS))
